For seven compounds, growth results are on record in PubChem BioAssay (NCI).

Common to all, as to assay: NCI-60 one-dose screen, 48 h (100 = growth as untreated, 0 = no growth, -100 = all killed)
Assay [1] deals with SK-MEL-2 melanoma. The settings on record: 10 µM unless noted.
Assay [2] has as its system EKVX NSCLC. Conditions: 10 µM unless noted.
For assay [3], the system named is SN12C renal. The settings on record: 10 µM unless noted.
Assay [4] deals with UO-31 renal. Conditions: 10 µM unless noted.
Assay [5] has as its system TK-10 renal. Conditions: 10 µM unless noted.
The test system of assay [6] is ACHN renal. Conditions: 10 µM unless noted.
Assay [7] concerns CAKI-1 renal. The settings on record: 10 µM unless noted.
The subject of assay [8] is A498 renal. Conditions: 10 µM unless noted.
The test system of assay [9] is CCRF-CEM leukemia. Conditions: 10 µM unless noted.
Assay [10] deals with MOLT-4 leukemia. The settings on record: 10 µM unless noted.
The test system of assay [11] is SR leukemia. The settings on record: 10 µM unless noted.
Assay [12] has as its system RPMI-8226 leukemia. The settings on record: 10 µM unless noted.
Assay [13] deals with OVCAR-8 ovarian. The settings on record: 10 µM unless noted.
Assay [14] relates to OVCAR-5 ovarian. The settings on record: 10 µM unless noted.
Assay [15] relates to OVCAR-4 ovarian. The settings on record: 10 µM.
Assay [16] has as its system IGROV1 ovarian. Conditions: 10 µM unless noted.
Assay [17] deals with OVCAR-3 ovarian. Conditions: 10 µM unless noted.
Assay [18] concerns HS 578T breast. Conditions: 10 µM unless noted.
Assay [19] deals with NCI/ADR-RES ovarian. The settings on record: 10 µM unless noted.

Compounds without any hit were thinned out: in the full panel of roughly 83,000, 20% have a hit.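 In brief: 96-well plates, 48 h treatment, single concentration, percent growth endpoint.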 Values without a mark were called inactive. Calls of active or inactive are those of the source. The calls were made as follows: active = growth percent below 10; inactive = the rest.

For `CCNC(=O)N1CCc2c(Cl)c3c(c(OC)c2[C@@H]1[C@H]1OCc2c1ccc(OC)c2OC)OCCO3`, the growth in assay [1] is 22.8%; in assay [2], 48.7%; in assay [3] it was 38.1%; in assay [4] it was 34.2%; in [5], 47.7%; in [6], 31.5%. For the same compound, the growth in assay [7] was 24.3%; in assay [8], -20.6% (active); in [9], 12.3%; in assay [10], 30.8%; in [11] it was 18.3%; in assay [12] it was 17.3%. The growth was 30.7% in assay [13]; 38.1% in assay [14]; 57.6% in assay [15]; 29.1% in assay [16]; -5.71% (active) in [17]; 14.5% in [18]. For the same compound, in assay [19], the growth is 1.11% (active).

As to `CCc1ccc(NC(=O)N[C@@H](Cc2cc(F)cc(F)c2)C(=O)N[C@@H]2C(=O)N3C[C@H](O)C[C@H]3C(=O)N3CCOC[C@H]3C(=O)N[C@@H](C)C(=O)N3C[C@H](C)C[C@H]3C(=O)O[C@H]2C)cc1`, the growth is 29% in [1]; 79% in assay [2]; 24.3% in [3]; 78.7% in assay [4]; 95.8% in assay [5]; 103% in assay [6]. Besides, the growth was 84.4% in assay [7]; 38.6% in assay [8]; 50.9% in [9]; 43.3% in [10]; 48.3% in assay [11]; 17.2% in assay [12]. Also, the growth in assay [13] was 62.3%; in assay [14], 46.3%; in [15], 12.8%; in [16], 49.4%; in assay [17] it was 16.8%; in assay [18] it was 41.2%. Also, in assay [19], the growth is 107%.

Consider `Cc1ccc(-c2cn(C/C=C3\C=CN(S(=O)(=O)c4ccccc4)CC3)nn2)cc1`, for which the growth in assay [1] was 101%; in assay [2] it was 101%; in [3], 91.9%; in assay [4], 72.6%; in assay [5] it was 115%; in assay [6], 95.8%. In addition, the growth in [7] was 76.5%; in assay [8], 94.3%; in assay [9], 3.1% (active); in assay [10], 106%; in assay [11], 108%; in [12], 102%. Besides, the growth was 100% in [13]; 120% in assay [14]; 74.2% in assay [15]; 104% in assay [16]; 108% in assay [17]; 97.2% in assay [18]. Moreover, the growth in assay [19] was 99.6%.

In the case of `COc1ncc(-c2ccc3nccc(C#CCCCCC(=O)NO)c3c2)cc1NS(=O)(=O)c1ccc(F)cc1F`, the growth in assay [1] is -60.7% (active); in assay [2], 4.18% (active); in [3] it was 15%; in assay [4] it was 8.08% (active); in assay [5], -25.1% (active); in [6] it was 10.7%. The growth is 6.12% (active) in assay [7]; -76.1% (active) in assay [8]; -8.34% (active) in assay [9]; -18% (active) in assay [10]; -24.5% (active) in assay [11]; -25.1% (active) in assay [12]. For the same compound, the growth is -12.8% (active) in assay [13]; 4.43% (active) in assay [14]; 24.9% in assay [15]; -21.6% (active) in assay [16]; -31.6% (active) in assay [17]; -23.8% (active) in assay [18]. Also, the growth in [19] is 55.3%.

`Cc1ccc(-c2cc(-c3ccc(C)cc3)nc(N3CCN(CCNc4ccnc5cc(Cl)ccc45)CC3)n2)cc1`: the growth in assay [1] is 65.4%; in assay [2], 74%; in assay [3], 34.7%; in [4], -27.8% (active); in [5], 0.923% (active); in assay [6], 72.9%. The growth in [7] was 32.7%; in assay [8] it was 47.1%; in assay [9], 8.72% (active); in assay [10] it was 38.9%; in [11], -1.09% (active); in assay [12], 19.4%. Besides, the growth in assay [13] is 25.4%; in assay [14] it was 79.4%; in assay [15], -59.4% (active); in [16], 5.07% (active); in [17], -53.6% (active); in assay [18], -22.6% (active). Moreover, the growth in assay [19] was 6.51% (active).

Consider `CCN(CC)c1ccc2cc(NC(=O)OCCNC(=O)CCNC(=O)[C@H](CC(C)C)NC(=O)C(C)(C)NC(=O)C(C)(C)NC(=O)[C@H](CC(C)C)NC(=O)CCNC(=O)C(C)(C)NC(=O)[C@H](CC(C)C)NC(=O)CCNC(=O)[C@@](C)(CC)NC(=O)[C@H](C)NC(=O)CCNC(=O)C(C)(C)NC(=O)[C@H](C)NC(=O)[C@@H]3CCCN3C(=O)[C@@](C)(CC)NC(=O)[C@H](Cc3ccccc3)NC(=O)C3CCCN3C(=O)C(C)(C)NC(=O)C3CCCN3C(=O)C(C)(C)NC(C)=O)c(=O)oc2c1` (stereo partly drawn), for which the growth was -80.4% (active) in assay [1]; -100% (active) in assay [2]; -74.6% (active) in assay [3]; -80.5% (active) in assay [4]; -93.3% (active) in assay [5]; -85.4% (active) in assay [6]. Also, the growth was -92.4% (active) in assay [7]; -98.5% (active) in [8]; -63.5% (active) in assay [9]; -62% (active) in [10]; -52.9% (active) in assay [11]; -60.4% (active) in assay [12]. In addition, the growth was -74.8% (active) in assay [13]; -87.7% (active) in assay [14]; -94.9% (active) in assay [15]; -69.3% (active) in assay [16]; -100% (active) in [17]; -60.1% (active) in assay [18]. Besides, the growth in [19] is -93.5% (active).

With `C[n+]1c2ccccc2nc2c(N)cc(N)cc21`, the growth is 121% in assay [1]; 65.9% in [2]; 5.51% (active) in assay [3]; 78.3% in [4]; 126% in assay [5]; 96.7% in [6]. Besides, the growth in [7] is 111%; in assay [8] it was 121%; in [9], 58.8%; in assay [10] it was 34.8%; in assay [11] it was 38.3%; in assay [12], 80.2%. Moreover, the growth was 41.6% in [13]; 101% in assay [14]; 72.5% in [15]; 70.1% in [16]; 15.2% in assay [17]; 55.5% in assay [18]. Besides, the growth in [19] was 92.9%.
